Measured values taken from the supplement of paper PMC10498489.
The whole screen tested about 2,300 compounds, of which about 330 (14%) showed activity.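 Rule for the calls: active = median modified Z-score above 1.96; inactive = 1.96 or below.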 Not all results are given here.

What follows are compounds tested on HepG2 Srxn1-GFP reporter cells (+30 nM CDDO-Me) (assay: Srxn1-GFP intensity median modified Z-score relative to plate median; higher = stronger NRF2 / oxidative stress reporter activation, active = hit call of the paper). Details: 10 µM; exposure time: 24h.
How it was run: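 HepG2 Srxn1-GFP BAC reporter cells were seeded at 20,000 per well in 96-well plates and co-exposed for 24 h to compound at 10 μM and an NRF2 activator at 30 nM, with DMSO at ≤0.1%, in three replicate plates. Cells were fixed with formaldehyde, stained with Hoechst and imaged by confocal microscopy, and cytoplasmic GFP was measured per cell, with images holding under 100 cells discarded. The reported value is the median over replicates of each plate's modified Z-score of GFP intensity. For this score, scaling used 1.4826 × median absolute deviation.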

Srxn1-GFP intensity median modified Z-score, inactive:
NC(=O)C1CCCN(Cc2cccc(CNc3ncc(F)cn3)c2)C1 (stereo not given) 1.1
O[C@@H]1[C@@H](O)[C@@H](O)OC[C@H]1O 0.871
COC1CC(OC2C(C)C(=O)OC(C)C(C)C(O)C(C)C(=O)C3(CO3)CC(C)C(OC3OC(C)CC(N(C)C)C3O)C2C)OC(C)C1O (stereo not given) [euspeclibcmpd1849] -0.547
N#C[C@@H]1C[C@@H]2C[C@@H]2N1C(=O)C(N)C12CC3CC(CC(O)(C3)C1)C2 (stereo not given in full) [euspeclibcmpd1283] -0.27
C[C@]12C=CC(=O)CC1=CCC1C2[C@@H](O)C[C@@]2(C)C1CC[C@]2(O)C(=O)COC(=O)CCC(=O)O (stereo not given in full) [euspeclibcmpd794] 0.608
O=C(O)C(O)[C@H](O)[C@H](O)[C@H](O)[C@H](O)CO (stereo partly drawn) [euspeclibcmpd2445] -0.00236
C[C@H](CCC(=O)O)[C@H]1CCC2C3C(CC[C@@]21C)[C@@]1(C)CC[C@@H](O)C[C@H]1C[C@H]3O (stereo not given in full) [euspeclibcmpd2399] -0.395
NC[C@@H]1O[C@H](O[C@@H]2[C@@H](CO)OC(O[C@@H]3[C@@H](O)[C@H](N)C[C@H](N)[C@H]3OC3O[C@H](CN)[C@@H](O)[C@H](O)[C@H]3N)[C@@H]2O)[C@H](N)[C@@H](O)[C@@H]1O (stereo partly drawn) [euspeclibcmpd206] 0.688
N=c1ccn2c(n1)O[C@@H]1[C@@H](O)[C@H](CO)O[C@@H]12 [euspeclibcmpd1164] 0.441
C=C(C)[C@@H]1CC[C@]2(C)CC[C@]3(C)[C@@H](CCC4[C@@]5(C)CC[C@H](O)C(C)(C)C5CC[C@]43C)C12 (stereo not given in full) [euspeclibcmpd1455] -0.31
CC(=O)O[C@H]1C[C@@H](OC(C)=O)C(C)(C)C2C[C@@H](O)[C@]3(C)C(CC[C@@]4(C)[C@H](c5ccoc5)OC(=O)C5O[C@]543)[C@]21C (stereo not given in full) [euspeclibcmpd1544] 0.39
OC[C@H]1O[C@@](CO)(O[C@@H]2O[C@H](CO)[C@@H](O)[C@H](O)[C@H]2O)[C@@H](O[C@@H]2O[C@H](CO)[C@@H](O)[C@H](O)[C@H]2O)[C@@H]1O [euspeclibcmpd1323] 0.146
CCCC[C@@H](CC)COC(=O)/C=C/c1ccc(OC)cc1 [euspeclibcmpd2186] 1.35
CC(C)C(N)C(=O)OCCOCn1cnc2c(=O)[nH]c(=N)[nH]c21 (stereo not given) [euspeclibcmpd757] 0.568
CCCCCCCCCCOc1cc2c(=O)c(C(=O)OCC)c[nH]c2cc1OCC [euspeclibcmpd775] 0
CC1(C)C(C(=O)O)N2C(=O)C[C@H]2S1(=O)=O (stereo not given in full) [euspeclibcmpd473] -0.4
CC(C(=O)O)C1CCC2C3CC=C4CC(O)CCC4(C)C3CCC12C (stereo not given) [euspeclibcmpd1985] 0.801
NCCc1cc[nH]n1 [euspeclibcmpd614] 1.24
O=c1c2cc(O)c(O)cc2oc2cc(O)c(C3O[C@H](CO)[C@@H](O)[C@H](O)[C@H]3O)c(O)c12 (stereo partly drawn) [euspeclibcmpd1520] -0.904
C[C@H]1O[C@H](O[C@H]2[C@H](O)[C@@H](O)[C@@H](O[C@H]3[C@H](O)[C@@H](O)C(O)O[C@@H]3CO)O[C@@H]2CO)[C@H](O)[C@@H](O)[C@@H]1N[C@H]1C=C(CO)[C@@H](O)[C@H](O)[C@H]1O (stereo partly drawn) [euspeclibcmpd430] -0.321
CCCC(NC(C)C(=O)N1C(C(=O)O)C[C@@H]2CCCC[C@@H]21)C(=O)OCC (stereo not given in full) [euspeclibcmpd721] -0.404
N=c1[nH]cnc2c1ncn2[C@@H]1O[C@H](CO)[C@@H](O)[C@H]1O [euspeclibcmpd2100] -0.0799
CC(C)Cn1c(=O)n(C)c(=O)c2nc[nH]c21 [euspeclibcmpd2061] 0.0284
Cc1cc(-c2ccc(N=Nc3ccc4c(S(=O)(=O)O)cc(S(=O)(=O)O)c(N)c4c3O)c(C)c2)ccc1N=Nc1ccc2c(S(=O)(=O)O)cc(S(=O)(=O)O)c(N)c2c1O [euspeclibcmpd2073] -1.03
NCc1ccccc1CC(=O)NC1C(=O)N2C(C(=O)O)=C(CSc3nnnn3CC(=O)O)CSC12 (stereo not given) [euspeclibcmpd506] -0.382
O=C1C=Cc2c(c(O)c3ccccc3c2O)C1=O [euspeclibcmpd1683] 0.752
CCCCCC1C(=O)CCC1CC(=O)OC (stereo not drawn) [euspeclibcmpd1637] -0.322
COCCN(Cc1ccccn1)C(=O)C1CCN(C)C(=O)C1 (stereo not given) 0.317
CCC(=O)OCC(=O)C1(OC(=O)CC)C(C)CC2C3C(Cl)C=C4CC(=O)C=CC4(C)C3C(O)CC21C (stereo not given) [euspeclibcmpd1830] -0.727
C[C@H]1O[C@H](OC[C@@H]2O[C@H](Oc3c(-c4ccc(OCCO)c(OCCO)c4)oc4cc(OCCO)cc(O)c4c3=O)[C@@H](O)[C@H](O)[C@H]2O)[C@@H](O)[C@@H](O)[C@@H]1O [euspeclibcmpd1205] -0.542
C[C@@H]1CC2C3CC=C4CC(=O)C=C[C@]4(C)[C@@]3(F)[C@@H](O)C[C@]2(C)[C@@]1(O)C(=O)COP(=O)(O)O (stereo not given in full) [euspeclibcmpd2420] -0.794
C=CCn1c(C(C)Oc2ccc(OCC)cc2)nnc1N1CCC(C(=O)OC)CC1 (stereo not given) 1.58
CCN(CC)CCOCCOC(=O)C1(c2ccccc2)CCCC1 [euspeclibcmpd389] -0.0174
COc1c(-c2ccccc2)oc2cc(O)cc(O)c2c1=O [euspeclibcmpd2295] -0.0938
C[n+]1cc2c3c(ccc2c2ccc4cc5c(cc4c21)OCO5)OCO3 [euspeclibcmpd10] 0.32
COC(=O)C1=C(C)N=C(C)C(C(=O)OCCN(C)Cc2ccccc2)C1c1cccc([N+](=O)[O-])c1 (stereo not given) [euspeclibcmpd393] -0.375
Cc1cc(O)c2c(c1)C(=O)c1cc(O)cc(O)c1C2=O [euspeclibcmpd1604] 0.573
Oc1cccc2cc3cccc(O)c3c(O)c12 [euspeclibcmpd25] -0.419
COc1ccc2c(C)cc(=O)oc2c1 [euspeclibcmpd1528] -0.287
Cc1ccc2c(Cl)cc(Cl)c(O)c2n1 [euspeclibcmpd1014] -0.191
CC(=O)N1CCc2cc(C(=O)C(C)Sc3nnc4c(Cl)cc(Cl)cn34)ccc21 (stereo not given) 1.9
CC(C)(CO)C(=O)C(O)NCCCO (stereo not given) [euspeclibcmpd2316] -0.0436
CC(C)(CO)C(=O)C(O)NCCCO (stereo not given) [euspeclibcmpd2342] -0.119
COc1cc(C(=O)NCc2ccc(OCCN(C)C)cc2)cc(OC)c1OC [euspeclibcmpd309] 0.482
N=c1[nH]nc(-c2cccc(Cl)c2Cl)c(=N)[nH]1 [euspeclibcmpd829] -0.0242
CCN(CCCc1ccccc1)CCCc1ccccc1 [euspeclibcmpd16] 0.166
COc1cc(C)c(C(=O)Oc2cc(C)c(C(=O)O)c(O)c2C)c(OC)c1C [euspeclibcmpd1550] 1.38
COc1cc2c(cc1OC)C1(O)C(=O)c3ccc(O)c(C(=O)O)c3OC1CO2 (stereo not given) [euspeclibcmpd1511] -0.131
CC(=O)NC(CCC(C)C)C(=O)O (stereo not given) 1.23
Cc1cc(=O)cc(O)o1 [euspeclibcmpd1585] 0.226
CC=C(C1=CC(=O)C(OC)=C(OC)C1=O)c1ccccc1 [euspeclibcmpd1978] -0.444
O=C(c1ccccc1)c1ccc(Cl)cc1O 1.14
CCC(/C=C/[C@@H](C)[C@H]1CCC2C3CC=C4C[C@@H](O)CC[C@]4(C)C3CC[C@@]21C)C(C)C (stereo not given in full) [euspeclibcmpd1549] -0.0971
CC(=O)O[C@H]1CC[C@]2(C)C3CC[C@@]4(C)C(CC5O[C@@]6(CCC(C)CO6)[C@@H](C)C54)C3CC[C@@H]2C1 (stereo partly drawn) [euspeclibcmpd1531] -0.369
CC(=O)C1(O)CCC2C3CC(C)=C4CC(=O)C=CC4(C)C3(F)C(O)CC21C (stereo not drawn) [euspeclibcmpd1970] -0.646
CC1=C(/C=C/C(C)=C/C=C/C(C)=C/C=C/C=C(C)/C=C/C=C(C)/C=C/C2=C(C)C(=O)CCC2(C)C)C(C)(C)CCC1=O [euspeclibcmpd1669] -0.405
CCCC(=O)O[C@]1(C(=O)CO)CCC2[C@@H]3CC=C4CC(=O)CC[C@]4(C)C3[C@@H](O)C[C@@]21C (stereo not given in full) [euspeclibcmpd566] -0.863
C1CCN2C[C@@H]3C[C@H](CN4CCCC[C@@H]34)[C@H]2C1 [euspeclibcmpd2370] -0.181
OC[C@H]1O[C@H](OC[C@H]2O[C@@H](O)[C@H](O)[C@@H](O)[C@@H]2O)[C@H](O)[C@@H](O)[C@H]1O [euspeclibcmpd1651] -0.055

Srxn1-GFP intensity median modified Z-score, active:
COc1cc2occ(-c3ccccc3)c(=O)c2c(OC)c1C [euspeclibcmpd2367] 3.02
C#C[C@]1(OC(C)=O)CCC2C3CCC4=C[C@@H](OC(C)=O)CCC4C3CC[C@@]21C (stereo not given in full) [euspeclibcmpd896] 2.28
C[C@@H]1CC[C@H]2[C@@H](C)C(O)O[C@@H]3O[C@]4(C)CC[C@@H]1[C@]32OO4 (stereo not given in full) [euspeclibcmpd1251] 3.33
CC(C)=CCCC(C)[C@@H]1CC[C@]2(C)C3=C(CC[C@@]12C)C1(C)CC[C@H](O)C(C)(C)C1CC3 (stereo not given in full) [euspeclibcmpd2235] 2.85
CCCSc1ccc2[nH]c(=NC(=O)OC)[nH]c2c1 [euspeclibcmpd630] 3.71
C[C@H]1[C@H](OC(=O)CCC(=O)O)O[C@@H]2O[C@]3(C)CC[C@H]4[C@H](C)CC[C@@H]1[C@@]24OO3 [euspeclibcmpd985] 11
CC(C)Cn1c(=O)n(C)c(=O)c2nc[nH]c21 [euspeclibcmpd1808] 11.6
N#C/C(=C\c1ccc(SC(F)(F)F)cc1)c1nnc2n1CCCCC2 2.21
COc1ccc2c(c1)O[C@@H]1COc3cc(OC)c(OC)cc3C1C2=O (stereo not given in full) [euspeclibcmpd1700] 22.8
CCc1nn(CCCN2CCN(c3cccc(Cl)c3)CC2)c(=O)n1CCOc1ccccc1 [euspeclibcmpd461] 8.98
COc1ccc2c(c1)OCC(Cc1ccc(OC)c(OC)c1)C2=O (stereo not given) [euspeclibcmpd1645] 15.4
COc1ccccc1-c1cc(=O)c2c(OC)cccc2o1 [euspeclibcmpd2107] 2.2
Cc1ccc(NC(=O)c2ccc(CN3CCN(C)CC3)cc2)cc1N=c1nc(-c2cccnc2)cc[nH]1 [euspeclibcmpd1311] 4.53
C/C=C/CC(C)C(O)C1C(=O)NC(CC)C(=O)N(C)CC(=O)N(C)C(CC(C)C)C(=O)NC(C(C)C)C(=O)N(C)C(CC(C)C)C(=O)NC(C)C(=O)NC(C)C(=O)N(C)C(CC(C)C)C(=O)N(C)C(CC(C)C)C(=O)N(C)C(C(C)C)C(=O)N1C (stereo not given) [euspeclibcmpd445] 8.19
O=C1OCCN1/N=C/c1ccc([N+](=O)[O-])o1 [euspeclibcmpd134] 2.95
CC1(C)CC[C@]2(C(=O)O)CC[C@]3(C)C(=CCC4[C@@]5(C)CC[C@@H](O)C(C)(C)C5CC[C@]43C)C2C1 (stereo not given in full) [euspeclibcmpd1603] 4.09
